Source: PubChem BioAssay
PrPC TRFRET: reduces human prion protein on the cell surface | 370,000 tested, 0.43% active | inhibition, % at 13.8 µM | cell surface PrPC, TR-FRET read-out | AID 720596; in the data active means inhibition above about 24%; further: 0% = median of the test wells and 100% = reference compound wells
GDH-TPI counter: GDH-TPI coupled enzyme inhibition counter-screen; GDH-TPI coupled enzyme counterscreen, NADH absorbance; inhibition, % at 4.8 µM; 360,000 tested, 1.2% active; AID 588335; in the data active means inhibition above about 30%;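 further: 0% = DMSO wells and 100% = wells lacking the enzyme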
FBA Mtb inh: inhibits M. tuberculosis FBA enzyme; P9WQA3; purified M. tuberculosis FBA, fluorescence read-out; inhibition, % at 1 µM; 360,000 tested, 2.3% active; in the data active means inhibition above about 27%;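 further: 0% = vehicle and 100% = reference inhibitor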
TcdB GH inh: blocks C. difficile toxin B glycohydrolase activity. P18177. TcdB glycohydrolase enzymatic assay, plate reader. inhibition, % at 9.99 µM. 350,000 tested, 0.24% active; in the data active means inhibition above about 10%
Yp Topo-I inh: inhibitors of Yersinia pestis topoisomerase I. Y. pestis Topo-I cleavage product accumulation, plate reader. activity, % at 10 µM. 360,000 tested, 0.064% active. AID 504884; in the data active means activity above about 50%, passing the limit was not always enough
The depositor's hits bear a star; . = not tested or not shown; + = active, no number. Sampled rows, rich in hits. Any-hit rate of the full collection: about 3.2%.

SMILES	PrPC TRFRET	GDH-TPI counter	FBA Mtb inh	TcdB GH inh	Yp Topo-I inh
COC(=O)C(Cc1ccccc1)NC(=O)CSc1nc(C)cc(=O)[nH]1 (stereo unspecified)	-1	-5	2	22*	6
CC(=O)N1C[C@H]2[C@@H](c3ccccc31)[C@@H](CO)N2C(=O)c1ccc(F)cc1	.	.	.	-1	.
COc1ccc(-n2nc3cc(C)c(NC(C)=O)cc3n2)cc1	-6	7	114*	2	5
CCNC(=O)C[C@H]1CC[C@@H]2[C@H](COc3ccc(NC(C)=O)cc3C(=O)N2C)O1	.	.	.	12*	.
Clc1cccc(Cc2c(-c3ccco3)nc3ccc(Cl)cn23)c1	6	.	3	2	.
C[C@@H]1CN([C@@H](C)CO)C(=O)c2cc(NC(=O)Nc3ccccc3)ccc2O[C@H]1CN(C)S(=O)(=O)c1cn(C)cn1	.	.	.	4	.
O=C(O)c1cc(-c2ccccc2)nc2nc(N3CCCCC3)sc12	3	.	.	0	.
CC(C)NC(=O)N[C@H]1C=C[C@@H](CC(=O)NCc2ccc(Oc3ccccc3)cc2)O[C@H]1CO	.	.	.	1	.
CC(=O)c1ccc2noc(-c3ccccc3)c2c1	-9	3	1	-2	-8
O=c1oc2cc(OCc3ccc([N+](=O)[O-])cc3)ccc2c2c1CCCC2	-4	-3	1	.	0
COc1ccc(N=CC2=C(O)CCCC2=O)cc1	6	37*	-2	-1	-3
O=C(CSc1nnc(CNC(=O)c2c(F)cccc2Cl)o1)Nc1ccc2c(c1)OCO2	2	-3	95*	1	2
CCNC(=S)N/N=C1\C(=O)c2cccc3cccc1c23	-7	21	-2	.	-16
CN(C)S(=O)(=O)c1ccc2c(c1)C(=NNC(N)=O)c1cc(S(=O)(=O)N(C)C)ccc1-2	-7	18	-3	1	4
O=C(c1ccncc1)c1ccc(N2CCN(C3CC(=O)N(Cc4cccs4)C3=O)CC2)cc1 (stereo unspecified)	-5	38*	-4	1	4
COC(=O)CSc1nc(SCc2ccc(C)cc2)nc2c1CCCC2	6	-12	-2	.	58*
COc1cc(/C=C/C(=O)OCC(=O)NC(=O)NC(C)C)ccc1O	1	25	0	12*	9
Cn1cccc1/C=N\NC(=O)c1cncc(Br)c1	12	26	-1	0	-9
Cc1noc(C)c1NC(=O)N(C)C[C@@H]1Oc2ccc(NC(=O)Cc3ccccc3)cc2C(=O)N([C@H](C)CO)C[C@H]1C	.	.	.	-1	.
CCOc1ccc(C(=O)NCc2ccco2)cc1OCC	-4	4	2	0	-2
COc1ccc(CCNc2oc(-c3ccc(OC)c(OC)c3)nc2C#N)cc1	10	36*	+	.	10
CCOC(=O)Nc1ccc(C)cc1C	-1	6	4	.	6
C[N+](C)(C)c1ccc(/C=N/Nc2nc(Cl)c(C#N)c(Cl)c2Cl)cc1	2	38*	-5	.	-15
CCC(=O)N(C)C[C@H]1Oc2cc(-c3ccc(F)cc3)ccc2S(=O)(=O)N([C@H](C)CO)C[C@@H]1C	.	.	.	1	.
COc1ccc2c(c1)-c1ccccc1S(=O)(=O)N2C(C)=O	3	13	31*	3	-6
SMILES	PrPC TRFRET	GDH-TPI counter	FBA Mtb inh	TcdB GH inh	Yp Topo-I inh
CC(=O)N(C)C[C@H]1Oc2ncc(C#Cc3ccccc3F)cc2C(=O)N([C@@H](C)CO)C[C@H]1C	.	.	.	0	.
Cc1ccsc1/C=N/NC(=O)c1ccc2c(c1)OCCO2	4	34*	-2	2	4
Cc1nc2ccccn2c1C(=O)N/N=C/c1ccc(CNC(=O)C(=O)Nc2ccccc2)o1	5	38*	0	.	-2
Cc1ccc(Nc2nc(N)c(C#N)c(CC#N)c2C#N)cc1	0	38*	-2	0	4
Cc1cccc(/C=N/NC(=O)c2cc3c(s2)-c2ccccc2CC3)c1	-4	34*	20	.	15
O=C(C[C@H]1CC[C@@H]2[C@H](COC[C@H](O)CN2S(=O)(=O)c2cccc(F)c2)O1)NC1CCC1	.	.	.	1	.
CC(C)CN(C(=O)COC(=O)c1cc2ccccc2cc1O)c1c(N)n(Cc2ccccc2)c(=O)[nH]c1=O	-1	-2	2	1	80*
CC1CCCC(C)N1CCCNC(=O)c1cc2c(s1)-c1ccccc1OC2 (stereo unspecified)	-15	25	+	0	-2
CC(C)CN(C(=O)COC(=O)c1c2c(nc3ccccc13)CCC2)c1c(N)n(Cc2ccccc2)c(=O)[nH]c1=O	-4	1	-1	1	60*
CC(=O)Nc1ccc(/C=N/NC(=O)c2cc3cc(C)ccc3nc2C)cc1	-4	38*	0	.	7
Cc1ccc(N=C2NC(=O)CS2)cc1	7	11	-1	.	-2
O=C(Nc1ccc2c(c1)OCO2)C1Cc2c(-c3ccc(Cl)cc3)ccnc2O1 (stereo unspecified)	2	0	0	-1	17
O=C(/C=C/c1cccs1)c1ccc(NC(=O)c2cccc(Br)c2)cc1	4	40*	-1	.	5
CC(=O)OCC(=O)Nc1ccc(N=Nc2ccccc2)cc1	-17	37*	-9	0	-4
C[C@H]1CN([C@@H](C)CO)C(=O)Cc2cc(NC(=O)Nc3ccc4c(c3)OCO4)ccc2O[C@@H]1CN(C)S(=O)(=O)c1ccccc1	.	.	.	1	.
CC1C=NC(S(=O)(=O)N2CC[C@@H]3[C@H]2c2cc(-c4ccccc4)ccc2N(C)[C@H]3CO)=N1 (stereo partly specified)	.	.	.	4	.
O=c1cccc2n1CC1CC2CN(S(=O)(=O)c2cc(Cl)ccc2Cl)C1 (stereo unspecified)	-4	0	-1	0	-4
Cc1ccc(/C=C2\SC(=S)N(NS(=O)(=O)c3ccc(C)cc3)C2=O)cc1	5	15	-6	1	13
Cc1cccc(C2NC(=O)c3ccccc3N2)c1 (stereo unspecified)	-6	6	26	0	9
Cc1cccn2c(=O)c3cc(C(=O)NC4CCCC4)n(C)c3nc12	4	5	21	1	4
Nc1nc2c(ncn2-c2ccccc2)c(=O)[nH]1	6	10	1	1	-2
Cc1ccc(-c2c(C#N)c(N)n(-c3ccc(C)cc3)c(=O)c2C#N)cc1	2	40*	2	.	9
CO[C@H]1CN(C)C(=O)c2cc(NC(=O)c3ccccc3F)ccc2OC[C@H](C)NC[C@@H]1C	.	.	.	0	.
COc1ccc(-c2sc3ccccc3c2C#CCCO)cc1	-8	9	6	1	13
COCCCNC(=O)c1c(N)n(-c2cccc(S(N)(=O)=O)c2)c2nc3ccccc3nc12	-15	2	138*	.	16
Cc1noc(C)c1NC(=O)Nc1cccc2c1O[C@@H](CN(C)C)[C@@H](C)CN([C@@H](C)CO)C2=O	.	.	.	0	.
Cc1cccn2c(=O)c3cc(C#N)c(=N)n(CCN4CCOCC4)c3nc12	.	0	53*	.	2
